# Calls of active or inactive are those of the source. How the source made its calls: active means hit-call score of the fitted dose curve at least 0.9, where 1 is the maximum; inactive means score below 0.9.
# Biological target: Transcription factor Sp1 (Homo sapiens) (UniProt P08047)
# Assay: ATG_Sp1_CIS: Attagene CIS-FACTORIAL HepG2 Assay for human Specificity Protein 1 (Sp1) (AID 2282961)
# Conditions: HepG2 Sp1 cis-reporter transcription, actives raise or lower the signal
# Procedure: ATG_CIS is a cell-based, multiplexed-readout assay that uses HepG2, a human liver cell line, with measurements taken at 24 hours after chemical dosing in a 24-well plate.ATG_Sp1_CIS is one of 52 assay component(s) measured or calculated from the ATG_CIS assay. It is designed to make measurements of mRNA induction, a form of inducible reporter, as detected with fluorescence intensity signals by Reverse transcription polymerase chain reaction (RT-PCR) and Capillary electrophoresis technology.Data from the assay component ATG_Sp1_CIS was analyzed into 1 assay endpoint. This assay endpoint, ATG_Sp1_CIS, was analyzed with bidirectional fitting relative to DMSO as the negative control and baseline of activity. Using a type of inducible reporter, measures of mRNA for gain or loss-of-signal activity can be used to understand the reporter gene at the transcription factor-level as they relate to the gene SP1. Furthermore, this assay endpoint can be referred to as a primary readout, because this assay has produced multiple assay endpoints where this one serves a reporter gene function. To generalize the intended target to other relatable targets, this assay endpoint is annotated to the dna binding intended target family, where the subfamily is zinc finger.
# Human liver HepG2 cells are transiently transfected with multiple reporter transcription units (MRTUs) in 6-well plates using FuGene 6 reagent (Roche; 3 ml FuGene/1 mg DNA). The MRTU constructs are regulated by a cis-regulating element (promoter). […] A major difference between the CIS and TRANS system is that in CIS activities of endogenous TFs are measured, whereas the TRANS assay evaluates changes in activities of exogenous, chimeric NR-Gal4 proteins. […] At the end of 24 hour incubation, total RNA was isolated using TriZol reagent (Invitrogen). The isolated RNA is then reverse-transcribed using oligo(dT) primer and Mo-MLV reverse transcriptase (Invitrogen) with DNAse I (Ambion) treatment for 30 min. The one-tenth of the produced cDNA was amplified by PCR using Taq DNA polymerase (Invitrogen) and two reporter sequence-specific primers. The PCR products were fluorescently labeled by primer extension with 6-arboxyfluorescein (6-FAM) 5'-labeled reporter sequence-specific primer (2 min at 95 C, 20 s at 68 C and 10 min at 72 C) and these products were digested with 5U of HpaI (New England Biolabs) for 2h at 37 C. The fragments were purified using Qiaquick PCR columns (Qiagen), analyzed on an ABI 3130xL genetic analyzer (Applied Biosystems) with peak positions identified by using a set of X-rhodamine (ROX)-labeled MapMarker1000 molecular weight standards (BioVentures). The raw capillary electrophoresis data was processed using Attagraph software (Attagene).
# Transcription factor Sp1 (Homo sapiens), sequence (P08047 whole entry, looked up): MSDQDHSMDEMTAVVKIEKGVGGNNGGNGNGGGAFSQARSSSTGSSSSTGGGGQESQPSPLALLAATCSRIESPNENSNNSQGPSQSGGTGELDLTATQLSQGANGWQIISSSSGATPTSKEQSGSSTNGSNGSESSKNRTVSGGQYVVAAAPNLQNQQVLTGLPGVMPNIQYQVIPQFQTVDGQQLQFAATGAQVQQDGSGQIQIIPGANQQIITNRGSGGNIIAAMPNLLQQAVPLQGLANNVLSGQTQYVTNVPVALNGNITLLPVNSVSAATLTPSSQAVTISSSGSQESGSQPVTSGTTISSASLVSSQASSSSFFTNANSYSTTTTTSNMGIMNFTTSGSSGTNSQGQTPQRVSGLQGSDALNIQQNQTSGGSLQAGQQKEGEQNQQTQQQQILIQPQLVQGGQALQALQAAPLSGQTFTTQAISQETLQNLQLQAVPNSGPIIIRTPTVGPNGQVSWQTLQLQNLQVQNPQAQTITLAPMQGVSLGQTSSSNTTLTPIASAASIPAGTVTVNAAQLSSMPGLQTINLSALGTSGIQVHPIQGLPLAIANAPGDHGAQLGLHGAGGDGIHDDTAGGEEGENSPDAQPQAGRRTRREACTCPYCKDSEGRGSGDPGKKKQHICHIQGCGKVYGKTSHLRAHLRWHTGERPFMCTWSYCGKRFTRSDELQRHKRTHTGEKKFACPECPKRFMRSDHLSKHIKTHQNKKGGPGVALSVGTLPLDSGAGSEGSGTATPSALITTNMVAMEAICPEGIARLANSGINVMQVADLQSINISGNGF
Compound,outcome,AC50
CC1=NN(c2cc(Cl)c(S(=O)(=O)O)cc2Cl)C(=O)C1N=Nc1ccc(S(=O)(=O)O)cc1 (stereo not given),inactive,
O=C(c1ccccc1)c1ccccc1O,inactive,
O=C(CC(C(=O)OC1CCCCC1)S(=O)(=O)O)OC1CCCCC1 (stereo not given),inactive,
CCCc1c(OCCCCc2nn[nH]n2)ccc(C(C)=O)c1O,inactive,
N#CCN(CC#N)CCN(CC#N)CC#N,inactive,
Cc1cc(-n2nc3ccc(Cl)cc3n2)c(O)c(C(C)(C)C)c1,inactive,
CC/C=C\CC/C=C/C(OCC)OCC,inactive,
Cc1ccccc1S(N)(=O)=O,inactive,
O=C(O)c1nc(Cl)c(Cl)c(Cl)c1Cl,inactive,
Cc1ccnc(N)c1,inactive,
CCCCOC(=O)COc1ccc(Cl)cc1Cl,inactive,
CN(C)Cc1cc(C(C)(C)C)c(O)c(C(C)(C)C)c1,inactive,
C[Si](C)(C)O[Si](C)(C)O[Si](C)(C)C,inactive,
CCC(C)NC(N)=O (stereo not given),inactive,
O=C1NC(=O)C2CC=CCC12 (stereo not given),inactive,
Oc1cccc2ccccc12,inactive,
COC(OC)C(C)c1ccccc1 (stereo not given),inactive,
c1ccc2c(c1)Oc1ccccc1S2,,155 µM (active)
CCC(C)C1N=C(C)C(C)S1 (stereo not given),inactive,
OCCOCCOCCOCCOCCO,inactive,

Compound,outcome,AC50
CCCCn1cc[n+](C)c1,inactive,
C1=CCC=C1,inactive,
CCc1cc(C(N)=S)ccn1,inactive,
CCCC(=O)OC/C=C(\C)CCC=C(C)C,inactive,
Nc1ccc(S(=O)(=O)Nc2cnc3ccccc3n2)cc1,inactive,
Sc1nc2ccccc2s1,inactive,
CCO[Si](OCC)(OCC)c1ccccc1,inactive,
CCOC(=O)c1ccccc1,,28 µM (active)
COc1c2occc2cc2ccc(=O)oc12,inactive,
CCCCCCCCCC/C=C/C1CC(=O)OC1=O (stereo not given),inactive,
CC(=O)CCc1ccccc1,inactive,
CCC(C)(CCC(C)C)C(=O)O (stereo not given),inactive,
CC/C=C\CC1=C(C)CCC1=O,inactive,
CN(C)CCC(c1ccc(Cl)cc1)c1ccccn1 (stereo not given),inactive,
CNC[C@H](O)[C@@H](O)[C@H](O)[C@H](O)CO,inactive,
O=C(C1CCCCC1)N1CC(=O)N2CCc3ccccc3C2C1 (stereo not given),inactive,
CCCCCCCCCCCCCCCCCC[N+](C)(C)C,inactive,
CC(C)CC(=O)CC(C)CC(C)C (stereo not given),inactive,
C=CCOC(=O)C(=C)C,inactive,
CC(C)n1c(/C=C/[C@@H](O)C[C@@H](O)CC(=O)O)c(-c2ccc(F)cc2)c2ccccc21,inactive,

# Source: PubChem BioAssay (EPA / NIEHS)
